This passage reports Potency results from PubChem BioAssay (NCATS).

What all share (experiment): qHTS profiling for inhibitors of Plasmodium falciparum proliferation (AID 504749); further: nearly all actives have a fitted effect of over 60% in size
Common to all, as to settings: P. falciparum in erythrocytes, SYBR Green DNA, 72 h; series mostly up to 28.7 µM
A general note: qHTS replaces the single test concentration by a dilution series.

The test system of one experiment is 7G8. A digest of the protocol: (§1)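 SYBR Green fluorescence (ex 485 nm, em 535 nm) reports parasite DNA after 72 h compound exposure of infected red cells at 0.3% parasitemia, 2.5% hematocrit; signal normalized to 0.29 uM artemisinin and vehicle wells.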
The next experiment has as its system ATS95. A digest of the protocol:
as §1

The next experiment deals with CP201. A digest of the protocol:
as §1

The next experiment deals with CP203. A digest of the protocol: as §1
In a further experiment the test system is CP250. A digest of the protocol: as §1
The next experiment relates to CP256. A digest of the protocol: as §1
For the next experiment, the system named is CP262. A digest of the protocol: as §1
The test system of the next experiment is CP265. A digest of the protocol:
as §1

The test system of a further experiment is CP269. A digest of the protocol:
as §1

A further experiment relates to CP315. A digest of the protocol: as §1
The next experiment has as its system CP325. A digest of the protocol: as §1
For a further experiment, the system named is CP329. A digest of the protocol: as §1
The next experiment has as its system DIV30. A digest of the protocol: as §1
The next experiment deals with ECU. A digest of the protocol:
as §1

The subject of a further experiment is N140. A digest of the protocol: as §1
The subject of the next experiment is PAD. A digest of the protocol:
as §1

In the next experiment the test system is PC15. A digest of the protocol:
as §1

The next experiment concerns SC27B. A digest of the protocol:
as §1

A further experiment deals with TAB113. A digest of the protocol: as §1
The next experiment relates to TAB165. A digest of the protocol:
as §1

Results filed as inconclusive are left out. Active and inactive are the calls of the source. The call rests on the fitted dose curve; in most records, active means well fitted inhibition curve with a large enough effect; inconclusive means small, poorly fitted or top-dose-only effect; inactive means flat fitted curve, though single readings scatter.
Potency means the concentration at half of the fitted maximal effect.

Consider `CC1(C)OC[C@@H]2O[C@@]3(C(=O)O)OC(C)(C)O[C@@H]3[C@@H]2O1`, for which the Potency result in the experiment with 7G8, in the experiment on ATS95, in the experiment with CP201, in the experiment on CP203, in the experiment with CP250 and in the experiment with CP256 was “inactive” each time. The Potency result with CP262, with CP265, with CP269, in the experiment with CP315, with CP325 and in the experiment with CP329 was “inactive” throughout. Further, the Potency entry in the experiment on DIV30, with ECU, in the experiment on N140, in the experiment with PAD, in the experiment on PC15 and in the experiment on SC27B was “inactive” throughout. Moreover, the Potency result in the experiment with TAB113 and in the experiment with TAB165 was “inactive” each time.
With `NC(=O)C1CC2(NC(=O)NC2=O)c2cc(F)ccc2O1` (centres undefined), the Potency entry in the experiment on 7G8, in the experiment on ATS95, with CP201, with CP203, in the experiment with CP250 and in the experiment on CP256 was “inactive” throughout. For the same compound, the Potency entry in the experiment on CP262, in the experiment with CP265, in the experiment with CP269, with CP315, in the experiment on CP325 and with CP329 was “inactive” each time. Moreover, the Potency entry in the experiment on DIV30, with ECU, with N140, with PAD, in the experiment with PC15 and in the experiment on SC27B was “inactive” throughout. Moreover, the Potency result with TAB113 and in the experiment on TAB165 was “inactive” in each case.
In the case of `C=NC(C(=O)NC1C(=O)N2C1SC(C)(C)C2C(=O)O)c1ccccc1` (centres undefined), the Potency result with 7G8, with ATS95, with CP201, in the experiment with CP203, with CP250 and with CP256 was “inactive” each time. The Potency result in the experiment on CP262, in the experiment on CP265, with CP269, in the experiment on CP315, with CP325 and in the experiment with CP329 was “inactive” each time. For the same compound, the Potency entry in the experiment on DIV30, in the experiment with ECU, in the experiment with N140, with PAD, in the experiment on PC15 and in the experiment on SC27B was “inactive” in each case. The Potency entry in the experiment with TAB113 and with TAB165 was “inactive” in each case.
Regarding `C[C@H]1OC(OC2C(O)[C@@H](O)C(OC3C(O)[C@@H](O)C(O)O[C@@H]3CO)O[C@@H]2CO)[C@H](O)C(O)C1N[C@H]1C=C(CO)[C@@H](O)[C@H](O)C1O` (some centres undefined), the Potency entry in the experiment on 7G8, with ATS95, with CP201, in the experiment on CP203, with CP250 and in the experiment with CP256 was “inactive” each time. Further, the Potency entry with CP262, in the experiment with CP265, in the experiment with CP269, in the experiment with CP315, in the experiment with CP325 and in the experiment with CP329 was “inactive” in each case. The Potency result in the experiment with DIV30, in the experiment on ECU, with N140, with PAD, in the experiment on PC15 and in the experiment with SC27B was “inactive” in each case. The Potency entry in the experiment with TAB113 and in the experiment with TAB165 was “inactive” in each case.
As for `CC1(Cn2ccnn2)[C@H](C(=O)O)N2C(=O)C[C@H]2S1(=O)=O` (some centres undefined), the Potency entry in the experiment on 7G8, in the experiment on ATS95, with CP201, in the experiment on CP203, in the experiment with CP250 and in the experiment with CP256 was “inactive” in each case. Also, the Potency result with CP262, in the experiment with CP265, in the experiment on CP269, in the experiment with CP315, with CP325 and in the experiment on CP329 was “inactive” in each case. For the same compound, the Potency result with ECU, with N140, with PAD, in the experiment with PC15, with SC27B and in the experiment with TAB113 was “inactive” throughout. Besides, the Potency result in the experiment on TAB165 was “inactive”.
On to `CC1(C)C2CC[C@]1(C)[C@@H](O)C2`, for which the Potency entry in the experiment with 7G8, in the experiment with ATS95, in the experiment with CP201, with CP203, in the experiment with CP250 and in the experiment on CP256 was “inactive” each time. The Potency entry in the experiment with CP262, with CP265, in the experiment on CP269, with CP315, with CP325 and in the experiment on CP329 was “inactive” throughout. Further, the Potency result in the experiment on DIV30, with ECU, in the experiment with N140, with PAD, in the experiment with PC15 and in the experiment on SC27B was “inactive” throughout. The Potency result in the experiment on TAB113 and in the experiment on TAB165 was “inactive” each time.
For `NC(C(=O)O)c1ccc(O)cc1` (centres undefined), the Potency result in the experiment with 7G8, in the experiment on ATS95, with CP201, with CP203, in the experiment with CP250 and with CP256 was “inactive” each time. Further, the Potency result in the experiment on CP262, in the experiment with CP265, in the experiment on CP269, with CP315, with CP325 and with CP329 was “inactive” throughout. In addition, the Potency entry in the experiment with DIV30, in the experiment on ECU, in the experiment on N140, in the experiment with PAD, in the experiment on PC15 and in the experiment on SC27B was “inactive” in each case. Moreover, the Potency entry in the experiment on TAB113 and in the experiment with TAB165 was “inactive” each time.
As to `CC[C@@]1(O)C[C@H](O[C@H]2C[C@@H](N(C)C)[C@@H](O[C@H]3C[C@@H](O)[C@@H](O[C@H]4CCC(=O)[C@@H](C)O4)[C@@H](C)O3)[C@@H](C)O2)c2c(cc3c(c2O)C(=O)c2c(O)cccc2C3=O)[C@H]1C(=O)OC`, the Potency in the experiment on 7G8 is 39.8 nM (active); in the experiment on ATS95, 316 nM (active); in the experiment with CP201, 1510 nM (active); in the experiment on CP203, 849 nM (active); in the experiment with CP250 it was 251 nM (active); in the experiment with CP256 it was 282 nM (active). Besides, the Potency in the experiment on CP262 was 757 nM (active); with CP265, 224 nM (active); with CP269 it was 849 nM (active); in the experiment on CP315 it was 1350 nM (active); with CP325, 849 nM (active); with CP329, 849 nM (active). The Potency is 953 nM (active) in the experiment with DIV30; 355 nM (active) in the experiment with ECU; 178 nM (active) in the experiment with N140; 178 nM (active) with PAD; 158 nM (active) with PC15; 316 nM (active) in the experiment with SC27B. The Potency in the experiment with TAB113 was 199 nM (active); with TAB165, 141 nM (active).
As to `CC(C)(C)C(=O)OCC(=O)C1CCC2C3CCC4=CC(=O)CCC4(C)C3CCC12C` (centres undefined), the Potency result in the experiment on 7G8, in the experiment on ATS95, in the experiment with CP201, in the experiment with CP203, with CP250 and with CP256 was “inactive” throughout. In addition, the Potency entry in the experiment with CP262, with CP265, in the experiment with CP269, in the experiment on CP315, in the experiment with CP325 and in the experiment with CP329 was “inactive” each time. For the same compound, the Potency entry with DIV30, in the experiment with ECU, in the experiment on N140, in the experiment on PAD, with PC15 and in the experiment on SC27B was “inactive” in each case. For the same compound, the Potency result with TAB113 and in the experiment with TAB165 was “inactive” each time.
For `CC(=O)NC1[C@H]([C@H](O)[C@H](O)CO)OC(C(=O)O)=C[C@H]1N=C(N)N` (some centres undefined), the Potency entry in the experiment on 7G8, in the experiment with ATS95, in the experiment with CP201, in the experiment with CP203, with CP250 and with CP256 was “inactive” in each case. The Potency result with CP262, in the experiment on CP265, in the experiment with CP269, in the experiment with CP315, in the experiment with CP325 and in the experiment on CP329 was “inactive” in each case. In addition, the Potency result in the experiment on DIV30, in the experiment on ECU, in the experiment with N140, with PAD, in the experiment with PC15 and in the experiment on SC27B was “inactive” throughout. The Potency entry in the experiment with TAB113 and with TAB165 was “inactive” each time.
Regarding `O=C(OC[C@@H]1O[C@@](O)(COC(=O)c2cccnc2)[C@H](OC(=O)c2cccnc2)[C@H]1OC(=O)c1cccnc1)c1cccnc1`, the Potency entry in the experiment on 7G8, with ATS95, with CP201, in the experiment on CP203, with CP250 and in the experiment on CP256 was “inactive” throughout. For the same compound, the Potency entry in the experiment with CP262, with CP265, in the experiment with CP269, in the experiment with CP315, in the experiment on CP325 and in the experiment with CP329 was “inactive” each time. The Potency result in the experiment with DIV30, with ECU, in the experiment with N140, in the experiment with PAD, with PC15 and with SC27B was “inactive” each time. In addition, the Potency result in the experiment with TAB113 and in the experiment with TAB165 was “inactive” each time.
Regarding `CC(c1ncncc1F)[C@](O)(Cn1cncn1)c1ccc(F)cc1F` (some centres undefined), the Potency entry in the experiment with 7G8, in the experiment on ATS95, in the experiment on CP201, in the experiment on CP203, in the experiment with CP250 and in the experiment with CP256 was “inactive” in each case. Besides, the Potency result in the experiment with CP262, in the experiment on CP265, in the experiment with CP269, in the experiment on CP315, in the experiment on CP325 and with CP329 was “inactive” in each case. Also, the Potency entry in the experiment with DIV30, with ECU, in the experiment on N140, with PAD, with PC15 and with SC27B was “inactive” in each case. Also, the Potency result in the experiment with TAB113 and in the experiment with TAB165 was “inactive” throughout.
